In PubChem BioAssay (NCATS):
Records with an inconclusive call do not appear. A number with no mark means an inactive call. Active and inactive are the calls of the source. Calls come from the whole dose curve; as a rule, active = well fitted inhibition curve with a large enough effect; inconclusive = small, poorly fitted or top-dose-only effect; inactive = flat fitted curve, though single readings scatter. *1 amine or outer side, *2 acyl side, *3 side chain or, on linkers, in order; H or OH if unused. Where a SMILES comes first, the peptide text is derived from it. Bridges are numbered along the chain shown (N, C = ends). [ ]: non-standard residue; d: D form. The star is where a group is joined. ξ: configuration not given here. X10 = NC1=NCCC(C(N[*:1])C(=O)[*:2])N1; ΔAla(3-NHCONH2) = NC(=O)NC=C(N)C(=O)O; ξβ3hOrn = NCCCC(N)CC(=O)*; Dap = NC[CH](N)C(=O)O

test system: Zika virus NS2B-NS3 protease; assay: Primary screen GU AMC qHTS for Zika virus inhibitors (AID 1347154); conditions: Zika NS2B-NS3 unlinked protease, AMC fluorogenic substrate; series mostly up to 54.1 µM; activity change, negative = inhibition: at the top concentration;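 note: 0% = no-inhibitor control and -100% = no-enzyme control; nearly all actives have a fitted effect of over 70% in size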
Procedure, shortened: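 Unlinked Zika NS2B hydrophilic domain/NS3 protease domain noncovalent complex (25 nM final) in 10 mM Tris-HCl pH 8.0, 0.01% Tween 20, with AMC peptide substrate. Fluorescence (ex 340, em 450 nm) change over 15 min, room temperature; percent inhibition fitted to 4-parameter Hill equation.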

SMILES	activity change, negative = inhibition	Potency
N#CC1(c2ccc(F)cc2)CCC(=O)CC1	5.53%	–
COc1cc2c(cc1OC)CN(C(=O)[C@H](C)N[C@@H](CCc1ccccc1)C(=O)O)[C@H](C(=O)O)C2	-1.93%	–
Cc1ccc(O)cc1	-1.03%	–
CCOC(=O)C(=O)c1csc(NC=O)n1	4.32%	–
CC(=O)O[C@@H]1CC2C3CCc4cc(OC(=O)c5ccccc5)ccc4C3CCC2(C)[C@H]1OC(C)=O (stereo partly drawn)	-0.193%	–
CC(=O)Nc1c(I)c(NC(C)=O)c(I)c(C(=O)O)c1I	3.7%	–
Cc1ccc(C(=O)Oc2ccc(C(O)CNC(C)(C)C)cc2OC(=O)c2ccc(C)cc2)cc1 (stereo not drawn)	-19.8%	–
NCCCC(N)CC(=O)NCC1NC(=O)C(CO)NC(=O)C(N)CNC(=O)C(C2CCN=C(N)N2)NC(=O)C(=CNC(N)=O)NC1=O (stereo not drawn) (H-[Dap]S[Dap](ξβ3hOrn)[ΔAla(3-NHCONH2)][X10]; lactam 1-C; configuration not given here)	-2.82% [at 0.59 µM]	–
CN1Cc2cc(C(=O)N3CCC(C4CCNCC4)CC3)ccc2NC(CC(=O)O)C1=O (stereo not drawn)	-7.03%	–
CCN(CC)CC(=O)OCC(=O)[C@@]1(O)CC[C@H]2[C@@H]3CCC4=CC(=O)CC[C@]4(C)[C@H]3[C@@H](O)C[C@@]21C	-4.23%	–
CC(C)C(=O)Nc1cccc(C2CN3CCSC3=N2)c1 (stereo not drawn)	3.19%	–
CCOCCn1c(C2CCN(CCc3ccc(C(C)(C)C(=O)O)cc3)CC2)nc2ccccc21	-3.83%	–
CCO[C@H](Cc1ccc(OCCc2ccc(OS(C)(=O)=O)cc2)cc1)C(=O)O	3.17%	–
CCC1=C[C@@H]2CN(C1)Cc1c([nH]c3ccccc13)[C@@](C(=O)OC)(c1cc3c(cc1OC)N(C)[C@H]1[C@@](O)(C(=O)OC)[C@H](OC(C)=O)[C@]4(CC)C=CCN5CC[C@]31[C@@H]54)C2	3.66%	–
COc1ccc(/C(C)=C/C(=O)O)c(OC)c1	1.49%	–
C[C@H]1C[C@@H]2[C@H]([C@@H](O)C[C@@]3(C)[C@H]2CC[C@]3(O)C(=O)CO)[C@@]2(C)C=CC(=O)C=C12	-6.15%	–
Cc1ccc(CCn2c3c(c4cc(Cl)ccc42)CN(C)CC3)cn1	3.08%	–
NC(N)=NCCCCN=C(N)N	–	inactive
CCCCC(=O)OCC(=O)[C@H]1[C@H](C)C[C@H]2[C@@H]3C[C@H](F)C4=CC(=O)C=C[C@]4(C)[C@@]3(F)[C@@H](O)C[C@@]21C	-16.8%	–

SMILES	activity change, negative = inhibition	Potency
[O-][n+]1cccc(/C(Cl)=N/OC[C@@H](O)CN2CCCCC2)c1	-3.44%	–
CC(=O)N1CCN(c2ccc(O)cc2)CC1	4.83%	–
CCOC(=O)OCC/C(SC(=O)OCC)=C(\C)N(C=O)Cc1cnc(C)nc1N	-3.4%	–
Nc1ccc([N+](=O)[O-])c(C(F)(F)F)c1	4.46%	–
CC(=O)CC/C=C(\C)CC/C=C(\C)CC/C=C(\C)CCC=C(C)C	-1.93%	–
O=c1[nH]sc2cc(Cl)ccc12	0.162%	–
Cc1ccccc1C(=O)N1CC/C(=N\OS(=O)(=O)O)c2ccc(Cl)cc21	-3.51%	–
O=C(C1CCCCC1)N1CC(=O)N2CCCc3ccccc3C2C1 (stereo not drawn)	-4.66%	–
Cc1[nH]cnc1-c1ccc(Cl)cc1	5.95%	–
CCS(=O)(=O)c1ccc(OC)c(C(=O)OC)c1	1.28%	–
CO/N=C(/C(=O)N[C@@H]1C(=O)N2C(C(=O)OCOC(=O)C(C)(C)C)=C(C)CS[C@H]12)c1csc(N)n1	-1.29%	–
CC(C)(c1ccc(O)cc1)c1ccc(O)cc1	-5.2% [at 104 µM]	–
COc1cc(C(=O)NC2CCCNC2)cc(OC)c1OC (stereo not drawn)	-0.695%	–
CC(C)OP(=O)(CP(=O)(OC(C)C)OC(C)C)OC(C)C	-6.33%	–
O=C(O)c1ccc(OCCN2CCCCC2)cc1	0.736%	–
O=C1NC(c2ccccc2)(c2ccccc2)C(=O)N1COP(=O)(O)O	5.32%	–
CC(=O)N[C@@H](CCC(N)=O)C(=O)O	-2.96%	–
Nc1c(I)cc(I)c(C(=O)N(CCC(=O)O)c2ccccc2)c1I	-1.4%	–
O=c1[nH]c2ccccc2c(=O)n1CCCl	-2.79%	–
